These results are taken from PubChem BioAssay.

Test [1] in a line: drug combination growth inhibition, ovarian cancer – cell-based, oncology-focused library, rucaparib conditional, profiling panel (AID 1508598). The conditions noted are these: patient-derived ovarian cancer cells, CellTiter-Glo viability, 144 h, stronger effect = lower value.
Test [2] in a line: chitosan synthesis blockers in C. neoformans – flow cytometry, Cibacron Brilliant Red staining (AID 1347148; call rule not given here;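 further: compound exposure lasted three days at 37 degrees C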). The conditions noted are these: Cryptococcus neoformans chitosan, stronger effect = lower value; at 10 µM unless noted.
Test [3] can be described thus: blockers of polyQ-driven CASP3 activation – cell-based (AID 1583). The settings on record: polyglutamine-induced caspase-3 activation, cell assay; stronger effect = higher value;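 tested at 10 µM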.
Test [4] in a line: yeast 75Q aggregation reduction – 75Q-TubU reporter (AID 1593). The settings on record: Yeast 75Q polyglutamine aggregation reporter.
Test [5] in a line: restoration of touch response, mutant HTT neurons – whole organism, C. elegans mechanosensory neurons, N-terminal huntingtin (AID 1599). The settings on record: C. elegans polyQ-huntingtin mechanosensory neurons, stronger effect = higher value.
Test [6] is described as follows: blockers of cytochrome c efflux from mitochondria – biochemical, purified mitochondria (AID 1603).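 Further: mouse liver mitochondria challenged with calcium chloride; signal normalized to the plate average as 100%.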 The settings on record: stronger effect = lower value.
Test [7] in a line: polyglutamine aggregate formation blockers (AID 1604). The settings on record: polyglutamine-induced protein aggregation inhibition assay; stronger effect = higher value; tested at 2.5 µM.
A short description of test [8]: glutamate transport activators, MN-1 cells, MN-1 cell line (AID 1612).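 Further: tested at 1 µM final; 0% = mean of DMSO vehicle wells on each plate; positive means more glutamate uptake than control and negative means less.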 The settings on record: MN-1 motor neuron cells, stronger effect = higher value.
Test [9] in a line: GFP-Q80 aggregate reduction, neuronal-like cells, cell-based, NGF-treated PC12, GFPQ80 (AID 1614).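 Further: lower means fewer inclusions and 0 means no inclusions at all.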 The conditions noted are these: PC12 NGF-treated GFP-polyQ80 inclusion reduction.
The nature of test [10]: 75Q-TubH aggregate inhibition, S. cerevisiae, yeast (AID 1616). The settings on record: S. cerevisiae 75Q-TubH polyglutamine aggregation suppression; stronger effect = higher value.
The nature of test [11]: MELAS cybrid and Rieske KO viability enhancers – cell-based, MELAS cybrids, Rieske KO mouse fibroblasts, CellTiter-Glo, primary screen (AID 1508586;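 active means mean z-score across replicates of 1.96 or higher in either the MELAS or the Rieske mutant cell line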;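 further: z relative to plate mean and SD of compound and empty wells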). The conditions noted are these: low glucose.
Test [12] in a line: compounds altering circadian rhythm period length – cell-based, LOPAC library, luminescence reporter (AID 2774; call rule not given here;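 further: values are relative to mean of DMSO wells on each plate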). The conditions noted are these: circadian reporter cells, at 7 µM, actives lie on both sides.
For test [13], the target named is NAD(+) hydrolase SARM1 (Homo sapiens) (UniProt Q6SZW1). The test is described as follows: blocking NAD cleavage by SARM1 SAM-TIR – cell lysate, NAD-Glo luminescence (AID 1508614;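 active means compound whose remaining NAD level is above about 45 nM, limit read from the data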). The conditions noted are these: SAM-TIR HEK293T lysate NADase, at 1 µM, stronger effect = higher value.
Test [14] has as its target Mitogen-activated protein kinase 7 (Homo sapiens) (UniProt Q13164). In words: Gal4-ERK5 driven luciferase induction – cell-based, HTS, primary screen (AID 1508626;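 active means luciferase signal above three times the same-plate solvent-only control wells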;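 further: luciferase driven by Gal4-ERK5 fusion binding five Gal4 sites before minimal TATA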). The settings on record: HeLa Gal4-ERK5 transactivation, 18 h, at 5 µM, stronger effect = higher value.
Test [15] in a line: blockers of cellular phospholipid synthesis – cell-based, LOPAC library, screen 4, primary screen (AID 1347384; call rule not given here). The conditions noted are these: animal cells, phospholipid biosynthesis inhibition screen; at 10 µM.
Test [16] deals with ATP-dependent translocase ABCB1 (Homo sapiens) (UniProt P08183). The test is described as follows: P-glycoprotein substrate transport blockade – cell-based (AID 377; in the data active means fluorescence slope change above about 50%). The conditions noted are these: MDR1-expressing cells, fluorescent substrate accumulation slope; stronger effect = higher value; concentration not given here.
Where [17] appears, read: MELAS cybrid survival, CellTiter-Glo 48 h, stronger effect = higher value.
Where [18] appears, read: Rieske KO mouse fibroblast survival, CellTiter-Glo 72 h.

Records with an inconclusive call do not appear. For some assays here: Measured potencies and affinities stand elsewhere. Activity calls are given as the source filed them.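 How the source made its calls, unless noted: active means normalized viability below 100% at a tested concentration; inactive means the rest.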

Chain of ATP-dependent translocase ABCB1 (Homo sapiens) (P08183 whole entry, looked up): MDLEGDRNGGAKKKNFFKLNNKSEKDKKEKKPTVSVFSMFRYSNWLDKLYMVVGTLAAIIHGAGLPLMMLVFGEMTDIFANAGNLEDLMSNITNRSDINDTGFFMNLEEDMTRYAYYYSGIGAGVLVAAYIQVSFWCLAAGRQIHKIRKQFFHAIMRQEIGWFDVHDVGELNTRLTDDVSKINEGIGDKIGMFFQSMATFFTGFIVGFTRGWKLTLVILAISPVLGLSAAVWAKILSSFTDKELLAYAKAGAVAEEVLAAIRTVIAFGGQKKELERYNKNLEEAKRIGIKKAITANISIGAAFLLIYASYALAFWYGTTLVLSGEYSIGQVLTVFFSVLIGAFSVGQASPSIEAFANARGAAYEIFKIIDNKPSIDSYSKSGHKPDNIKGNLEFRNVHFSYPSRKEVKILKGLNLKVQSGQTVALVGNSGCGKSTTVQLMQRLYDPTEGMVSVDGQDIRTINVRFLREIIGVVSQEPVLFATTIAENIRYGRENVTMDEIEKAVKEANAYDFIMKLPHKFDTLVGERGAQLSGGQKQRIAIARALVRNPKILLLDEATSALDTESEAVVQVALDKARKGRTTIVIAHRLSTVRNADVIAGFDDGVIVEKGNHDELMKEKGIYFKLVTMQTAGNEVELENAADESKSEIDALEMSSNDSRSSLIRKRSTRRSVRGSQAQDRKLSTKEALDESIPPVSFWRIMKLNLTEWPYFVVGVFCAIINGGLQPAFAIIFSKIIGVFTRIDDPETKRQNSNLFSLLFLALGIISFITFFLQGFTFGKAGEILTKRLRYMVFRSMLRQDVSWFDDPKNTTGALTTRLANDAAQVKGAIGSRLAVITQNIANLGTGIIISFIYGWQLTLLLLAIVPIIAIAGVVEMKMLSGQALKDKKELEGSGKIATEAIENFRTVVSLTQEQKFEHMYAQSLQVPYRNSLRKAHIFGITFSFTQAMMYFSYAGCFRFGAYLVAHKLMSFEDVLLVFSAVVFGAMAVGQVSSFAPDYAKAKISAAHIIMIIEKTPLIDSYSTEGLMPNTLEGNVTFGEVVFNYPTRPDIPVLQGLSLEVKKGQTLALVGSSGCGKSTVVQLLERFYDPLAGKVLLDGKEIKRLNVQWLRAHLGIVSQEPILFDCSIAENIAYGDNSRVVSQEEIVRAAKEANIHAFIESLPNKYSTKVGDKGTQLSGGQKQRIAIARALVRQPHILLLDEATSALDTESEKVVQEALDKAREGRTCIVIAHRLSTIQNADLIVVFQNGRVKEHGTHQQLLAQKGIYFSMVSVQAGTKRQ
Chain of Mitogen-activated protein kinase 7 (Homo sapiens) (Q13164 whole entry, looked up, the tested form may be a part): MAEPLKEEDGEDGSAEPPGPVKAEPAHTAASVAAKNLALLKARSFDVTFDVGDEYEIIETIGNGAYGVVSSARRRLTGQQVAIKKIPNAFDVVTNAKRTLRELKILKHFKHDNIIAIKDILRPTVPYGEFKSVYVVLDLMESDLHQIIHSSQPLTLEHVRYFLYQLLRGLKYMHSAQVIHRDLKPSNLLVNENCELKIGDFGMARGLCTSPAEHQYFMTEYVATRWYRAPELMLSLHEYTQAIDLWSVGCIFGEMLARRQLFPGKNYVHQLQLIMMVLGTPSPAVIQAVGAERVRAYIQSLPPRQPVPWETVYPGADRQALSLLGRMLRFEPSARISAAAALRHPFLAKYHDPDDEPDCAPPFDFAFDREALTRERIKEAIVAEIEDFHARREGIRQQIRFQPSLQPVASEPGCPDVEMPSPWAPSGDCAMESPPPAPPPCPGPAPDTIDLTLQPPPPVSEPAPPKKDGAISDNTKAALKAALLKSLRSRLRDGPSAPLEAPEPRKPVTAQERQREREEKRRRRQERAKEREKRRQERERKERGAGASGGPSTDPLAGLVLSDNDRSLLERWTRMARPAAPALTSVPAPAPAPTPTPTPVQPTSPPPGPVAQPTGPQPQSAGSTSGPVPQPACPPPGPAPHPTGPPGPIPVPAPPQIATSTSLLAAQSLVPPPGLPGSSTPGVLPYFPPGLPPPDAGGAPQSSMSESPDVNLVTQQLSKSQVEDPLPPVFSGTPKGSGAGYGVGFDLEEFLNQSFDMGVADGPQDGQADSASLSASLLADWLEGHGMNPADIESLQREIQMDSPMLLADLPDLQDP
Chain of NAD(+) hydrolase SARM1 (Homo sapiens) (Q6SZW1 whole entry, looked up, the tested form may be a part): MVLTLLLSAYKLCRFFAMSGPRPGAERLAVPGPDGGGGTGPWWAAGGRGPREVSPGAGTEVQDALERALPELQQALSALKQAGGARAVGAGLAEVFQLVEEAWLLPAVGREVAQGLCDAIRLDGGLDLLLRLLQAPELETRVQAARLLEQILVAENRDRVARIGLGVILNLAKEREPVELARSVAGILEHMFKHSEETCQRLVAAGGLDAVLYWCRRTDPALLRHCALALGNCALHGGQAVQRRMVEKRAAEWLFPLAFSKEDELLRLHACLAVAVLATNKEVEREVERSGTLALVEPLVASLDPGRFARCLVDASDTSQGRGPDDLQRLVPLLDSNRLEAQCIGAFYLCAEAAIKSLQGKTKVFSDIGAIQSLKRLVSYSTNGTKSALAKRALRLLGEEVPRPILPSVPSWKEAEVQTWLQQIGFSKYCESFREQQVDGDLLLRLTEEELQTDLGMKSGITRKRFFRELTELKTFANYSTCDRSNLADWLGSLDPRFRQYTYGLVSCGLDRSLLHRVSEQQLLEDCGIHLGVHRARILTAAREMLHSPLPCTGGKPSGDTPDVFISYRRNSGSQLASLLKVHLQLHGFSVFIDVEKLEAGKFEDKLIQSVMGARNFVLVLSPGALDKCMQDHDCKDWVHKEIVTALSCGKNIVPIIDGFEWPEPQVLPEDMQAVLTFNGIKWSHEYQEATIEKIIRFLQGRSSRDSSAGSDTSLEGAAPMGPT

In the case of `C/C(=C\c1csc(C)n1)[C@H]1C[C@@H]2O[C@]2(C)CCC[C@H](C)[C@H](O)[C@@H](C)C(=O)C(C)(C)[C@H](O)CC(=O)O1`, the viability in [1] (at 0.000305 µM, OCI-C5x cells, with rucaparib 10 µM, 100% = cells with rucaparib alone) was 47% (active); in test [1] (at 0.000305 µM, OCI-C5x cells, without rucaparib), 25.7% (active); in test [1] (at 0.000305 µM, OCI-P5x cells, with rucaparib 20 µM, 100% = cells with rucaparib alone), 57.2% (active); in test [1] (at 0.000305 µM, OCI-P5x cells, without rucaparib), 15.5% (active); in [1] (at 0.00122 µM, OCI-C5x cells, with rucaparib 10 µM, 100% = cells with rucaparib alone), 36.1% (active); in [1] (at 0.00122 µM, OCI-C5x cells, without rucaparib), 27.1% (active). In addition, the viability in [1] (at 0.00122 µM, OCI-P5x cells, with rucaparib 20 µM, 100% = cells with rucaparib alone) was 48.9% (active); in test [1] (at 0.00122 µM, OCI-P5x cells, without rucaparib) it was 17.2% (active); in test [1] (at 0.00488 µM, OCI-C5x cells, with rucaparib 10 µM, 100% = cells with rucaparib alone), 39.5% (active); in test [1] (at 0.00488 µM, OCI-C5x cells, without rucaparib), 27.9% (active); in test [1] (at 0.00488 µM, OCI-P5x cells, with rucaparib 20 µM, 100% = cells with rucaparib alone) it was 48% (active); in test [1] (at 0.00488 µM, OCI-P5x cells, without rucaparib) it was 17.6% (active). For the same compound, the viability was 34.8% (active) in test [1] (at 0.0195 µM, OCI-C5x cells, with rucaparib 10 µM, 100% = cells with rucaparib alone); 27.5% (active) in test [1] (at 0.0195 µM, OCI-C5x cells, without rucaparib); 47.2% (active) in test [1] (at 0.0195 µM, OCI-P5x cells, with rucaparib 20 µM, 100% = cells with rucaparib alone); 16.3% (active) in [1] (at 0.0195 µM, OCI-P5x cells, without rucaparib); 35.3% (active) in test [1] (at 0.0781 µM, OCI-C5x cells, with rucaparib 10 µM, 100% = cells with rucaparib alone); 27.6% (active) in test [1] (at 0.0781 µM, OCI-C5x cells, without rucaparib). In addition, the viability in [1] (at 0.0781 µM, OCI-P5x cells, with rucaparib 20 µM, 100% = cells with rucaparib alone) was 45.8% (active); in test [1] (at 0.0781 µM, OCI-P5x cells, without rucaparib), 16.3% (active); in test [1] (at 0.313 µM, OCI-C5x cells, with rucaparib 10 µM, 100% = cells with rucaparib alone), 40.6% (active); in [1] (at 0.313 µM, OCI-C5x cells, without rucaparib), 35.3% (active); in test [1] (at 0.313 µM, OCI-P5x cells, with rucaparib 20 µM, 100% = cells with rucaparib alone), 44.8% (active); in test [1] (at 0.313 µM, OCI-P5x cells, without rucaparib) it was 15.9% (active). For the same compound, the viability in test [1] (at 1.25 µM, OCI-C5x cells, with rucaparib 10 µM, 100% = cells with rucaparib alone) is 45.2% (active); in test [1] (at 1.25 µM, OCI-C5x cells, without rucaparib) it was 38.5% (active); in test [1] (at 1.25 µM, OCI-P5x cells, with rucaparib 20 µM, 100% = cells with rucaparib alone) it was 39.6% (active); in test [1] (at 1.25 µM, OCI-P5x cells, without rucaparib), 16.1% (active); in [1] (at 5 µM, OCI-C5x cells, with rucaparib 10 µM, 100% = cells with rucaparib alone), 45.4% (active); in test [1] (at 5 µM, OCI-C5x cells, without rucaparib), 40.3% (active). For the same compound, the viability is 43.9% (active) in test [1] (at 5 µM, OCI-P5x cells, with rucaparib 20 µM, 100% = cells with rucaparib alone) and 15.4% (active) in test [1] (at 5 µM, OCI-P5x cells, without rucaparib).
For the compound `C=C1C(=O)O[C@H]2C[C@H](C)[C@H]3C=CC(=O)[C@]3(C)[C@H](O)[C@@H]12`, in [2], the fold fluorescence was 9.09 [at 190.6 µM] (inactive).
For `C=CCC1(CC(C)C)C(=O)NC(=O)NC1=O`, in test [3], the inhibition was -3.41%. This compound also came in with a score in test [4] of 0.97. The same compound registered a rescue above control in test [5] of 1.21. For the same compound, the cytochrome c release ratio in [6] worked out at 0.94. Moreover, in test [7], the inhibition of aggregation is 7.48%. Besides, in test [8], the glutamate uptake change amounted to 5.4%. Also, in test [9], the inclusion score is 2. The compound further yielded an aggregation suppression score in [10] of 1.15. The z-score is 0.0849 (inactive) in [11] (setting [17]) and 0.0147 in [11] (setting [18]).
On to `CN1CCN(C(=O)OC2c3nccnc3C(=O)N2c2ccc(Cl)cn2)CC1` (centres undefined), for which the period change in test [12] is -0.19 h (inactive). In addition, the z-score is -0.0147 (inactive) in test [11] (setting [17]) and 0.36 in [11] (setting [18]).
Take `COC1=CC(=O)O[C@H](/C=C/c2ccccc2)C1`: the fold fluorescence in test [2] was 3.69 [at 217.1 µM] (inactive).
For the compound `CNc1ccc2oc(C[C@H]3OC4(CC[C@H]3C)O[C@@H](C(C)C(=O)c3ccc[nH]3)[C@@H](C)C[C@@H]4C)nc2c1C(=O)O` (some centres undefined), the fold fluorescence in test [2] is 5.79 [at 95.5 µM] (inactive).
Still for that read-out and setting: with `CC(C)NC[C@H](O)c1ccc(N)c(C#N)c1` the figure was 4.74 [at 228 µM] (inactive).
Take `O[C@@H]1[C@@H]2[C@@H](O)CCCN2C[C@@H]1O`: the fold fluorescence in test [2] was 5.36 [at 288.7 µM] (inactive).
Take `C=CC[C@]1(O)CC[C@H]2[C@@H]3CCC4=CC(=O)CCC4=C3C=C[C@@]21C`: the z-score in test [11] (setting [17]) was 0.712 (inactive); in [11] (setting [18]), 0.629. Further, in test [13], the remaining NAD is 10 nM (inactive). Further, the luciferase signal in test [14] was 60 AU (inactive).
As for `N#CCCN`, the result in test [15] was inactive.
As for `CC[C@H](C)[C@H]1O[C@]2(C=C[C@@H]1C)C[C@@H]1C[C@@H](C/C=C(\C)C(O[C@H]3C[C@H](OC)C(O[C@H]4C[C@H](OC)[C@@H](O)[C@H](C)O4)[C@H](C)O3)[C@@H](C)/C=C/C=C3\CO[C@@H]4[C@H](O)C(C)=C[C@@H](C(=O)O1)[C@]34O)O2` (some centres undefined), the fluorescence slope change in test [16] was 61.5% (active). Further, the values for the z-score in test [11] (setting [17]) and in test [11] (setting [18]) were -1.19 (inactive) and 1.52, respectively.
As to `OC[C@@H]1O[C@H](n2cnc3cc(Cl)c(Cl)cc32)C(O)[C@@H]1O` (some centres undefined), in test [2], the fold fluorescence was 3.08 [at 156.7 µM] (inactive).
